Bioassay records as filed in PubChem BioAssay.
Shiga toxin inh = Shiga toxin inhibition; inhibition, % at 38.7 µM; Vero cells, Shiga toxin protein synthesis inhibition reporter; 290,000 compounds, 9.2% hits; in the data active means inhibition mostly above about 28%, no sharp cut-off; inactive means mostly below about 43%; further: 0% is about no effect
NS1 function inh = inhibitors of influenza NS1 protein function | Potency, µM (top dose mostly 46.1 µM), for inactives: at the highest dose activity, positive = more growth | 270,000 compounds, 0.4% hits; calls by dose curve; further: potency means the concentration at half of the fitted maximal effect; actives are rising curves; nearly all actives have a fitted effect of over 50% in size
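OD600 was taken as the measure of yeast growth restored by compound in an NS1-expressing S. cerevisiae strain. Cells had been washed out of glucose medium and diluted 1:100 into galactose -URA medium, pH 6.0.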
Pf growth 96h = P. falciparum growth inhibition at 96 hours | P. falciparum luciferase reporter growth, 96 h | AID 504834 | Potency, µM (series often up to 28.7 µM), for the others: at the highest dose activity change, negative = inhibition, most hits filed as inhibitors | 320,000 compounds, 6.9% hits; further: potency means the concentration at half of the fitted maximal effect; on the % scale 0 is the no-effect control and ±100 the full control effect
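P. falciparum expressing integrated firefly luciferase grown in erythrocytes (2% hematocrit, 0.05% parasitemia final) with compounds for 96 hours at 37 C, 5% CO2. Growth inhibition read as loss of luminescence after adding luciferase detection reagent.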
Pf growth 48h = inhibits P. falciparum growth in the first generation, 48 h. P. falciparum luciferase growth in erythrocytes, 48 h. Potency, µM (doses to about 28.7 µM), inactives show at the highest dose activity change, negative = inhibition, most hits filed as inhibitors. 310,000 compounds, 5.9% hits. AID 504832; further: potency means the concentration at half of the fitted maximal effect; on the % scale 0 is the no-effect control and ±100 the full control effect
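Luminescence readout; reporter = integrated firefly luciferase in P. falciparum. RBC culture at 2% hematocrit, 0.1% parasitemia final, 37 C/5% CO2; decreased signal taken as growth inhibition.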
SARS PLP yeast = SARS-CoV PLP inhibition in yeast | S. cerevisiae expressing SARS-CoV PLpro, growth rescue | Potency, µM (highest dose often 32.9 µM), for inactives: at the top dose activity, positive = growth rescue, hits mostly activators | 330,000 compounds, 0.19% hits | AID 485353; calls by dose curve; further: potency means the concentration at half of the fitted maximal effect; 0% is about no effect; nearly all actives have a fitted effect of over 55% in size
Cycloheximide cs = counter-screen for Shiga toxin inhibitors: cycloheximide protein synthesis inhibition; AID 2314; cell reporter, cycloheximide protein synthesis inhibition counterscreen; max response, %; 300,000 compounds, 12% hits; in the data active means max response mostly above about 13%, no sharp cut-off; inactive means mostly below about 14%; further: read at 38.3 µM for the half of the compounds with a filed dose; 0% is about no effect
An asterisk follows results filed as active; ! = not active in a repeat; [ ] = dose if it differs, or a comment. Sampled rows, rich in hits. Any-hit rate of the full collection: about 21%. Unless noted, the call rests on the fitted dose curve; in most records, active means well fitted inhibition curve with a large enough effect; inconclusive means small, poorly fitted or top-dose-only effect, or another doubt; inactive means no such curve, though single readings can be large or run the other way.

Screening COC(=O)CSc1nsc(SCC(=O)OC)c1C#N returned Shiga toxin inh -0.9, NS1 function inh -12.5%, Pf growth 96h 7.8%[5.75 µM], Pf growth 48h 15.5%, SARS PLP yeast -9.4% and Cycloheximide cs -4.6.
Screening COc1ccccc1OCCCC(=O)NC(C)c1ccccc1 (centres undefined) returned Shiga toxin inh 15.1, NS1 function inh -2.2%, Pf growth 96h 112.7%, Pf growth 48h 0.0%, SARS PLP yeast 0.6% and Cycloheximide cs -2.2.
O=C(OCC(=O)N1CCCC1)c1cccc(Br)c1 was read as Shiga toxin inh 54.5*, NS1 function inh -10.0%, Pf growth 96h -1.6%, Pf growth 48h 31.5%, SARS PLP yeast -3.4% and Cycloheximide cs 19.6*.
CCC1=C(c2ccc(C)cc2)S(=O)(=O)N=C1N1CCC(C(=O)NCCCN2CCCCC2)CC1 was read as Shiga toxin inh 8.7, NS1 function inh 4.9%, Pf growth 96h -1.8%, Pf growth 48h -11.1%, SARS PLP yeast 4.8% and Cycloheximide cs -3.4.
CCc1nnc(NS(=O)(=O)c2ccc(NCc3cc(Cl)ccc3O)cc2)s1 was read as Shiga toxin inh 2.9, NS1 function inh 8.1%, Pf growth 96h 39.5%, Pf growth 48h 13.2%, SARS PLP yeast 1.6% and Cycloheximide cs -8.5.
For COc1cccc(NC(=S)N(CCC(C)C)C2CCN(C(C)=O)CC2)c1 the results were Shiga toxin inh -8.3, NS1 function inh -0.9%, Pf growth 96h 2.2%, SARS PLP yeast -0.9% and Cycloheximide cs 1.7.
Screening c1ccc(SCc2nc(-c3cccnc3)no2)cc1 returned Shiga toxin inh 108.0*, NS1 function inh -8.3%, Pf growth 96h 24.9%, Pf growth 48h -49.9%, SARS PLP yeast -8.8% and Cycloheximide cs 36.4*.
CN(CC(=O)Nc1ccc(F)c(F)c1)S(=O)(=O)c1cccc2cccnc12 was read as Shiga toxin inh 6.5, NS1 function inh 10.2%, Pf growth 96h 13.1µM*, Pf growth 48h 1.8%, SARS PLP yeast 2.0% and Cycloheximide cs -2.7.
Screening CSc1ncccc1C(=O)OCC(=O)c1ccc(C)s1 returned SARS PLP yeast -1.7%.
`c1ccc(N2CCN(c3nc4ccccc4[nH]3)CC2)nc1` gave Shiga toxin inh 49.3*, Pf growth 96h 59.4%, Pf growth 48h 155.2%, SARS PLP yeast 3.2% and Cycloheximide cs 22.4*.
`Nc1scc2c(C(=O)N/N=C/c3ccc(Cl)cc3)nn(-c3ccccc3)c(=O)c12` gave Shiga toxin inh -6.0, NS1 function inh 20.7%, Pf growth 96h 5.22µM*, Pf growth 48h inconclusive, SARS PLP yeast -0.6% and Cycloheximide cs -2.4.
Cc1ccc2c(c1)C(=O)CC1(CCCC1)O2 was read as Shiga toxin inh 13.7, NS1 function inh -6.4%, Pf growth 96h 91.9%, Pf growth 48h 49.2%, SARS PLP yeast 1.6% and Cycloheximide cs -1.4.
CCCN1CCN(CCCNC(=O)c2ccc(NC(=O)C3=C(C)OCCS3)cc2)CC1 was read as Shiga toxin inh -3.1, NS1 function inh 10.3%, Pf growth 96h -23.3%, Pf growth 48h 6.0%, SARS PLP yeast 6.0% and Cycloheximide cs -6.1.
`CC(=O)c1sc(NC(=O)Cc2c(F)cccc2Cl)nc1C` gave Shiga toxin inh -3.6, NS1 function inh 1.9%, Pf growth 96h -21.8%, Pf growth 48h -20.5%, SARS PLP yeast 1.9% and Cycloheximide cs 11.8.
Screening CCCN=C1N/C(=C\c2ccco2)C(=O)N1c1ccccc1 returned Shiga toxin inh -16.8, NS1 function inh 0.7%, Pf growth 96h -20.0%, SARS PLP yeast -6.3% and Cycloheximide cs -4.8.
Cc1cnc(C(=O)OCC(=O)N2CCN(C(=O)c3ccco3)CC2)cn1 was read as Shiga toxin inh 0.6, NS1 function inh 11.4%, Pf growth 96h 5.22µM*, Pf growth 48h -0.9%, SARS PLP yeast 5.2% and Cycloheximide cs -1.4.
O=C(OCc1cccc(Cl)c1)c1cc([N+](=O)[O-])ccc1N1CCOCC1 was read as Pf growth 96h 11.7µM*, Pf growth 48h inconclusive and SARS PLP yeast -6.2%.
`O=C(Nc1ccc(NC(=O)C2CCCCC2)nc1)c1cccs1` gave Shiga toxin inh 64.6*, NS1 function inh -2.0%, Pf growth 96h 6.5%, Pf growth 48h inconclusive, SARS PLP yeast -0.2% and Cycloheximide cs 34.7*.
C/C(=N\NC(=O)COc1ccc(C(C)(C)C)cc1)c1ccccc1 was read as Shiga toxin inh 18.1, NS1 function inh -2.8%, Pf growth 96h -9.9%, Pf growth 48h -25.3%, SARS PLP yeast -15.1% and Cycloheximide cs -1.7.
For C[C@@H](C(=O)N[C@@H](Cc1c[nH]c2ccccc12)C(=O)O)n1nnc2ccccc2c1=O the results were Shiga toxin inh 6.0, NS1 function inh 10.0%, Pf growth 96h inconclusive, Pf growth 48h -5.1%, SARS PLP yeast 1.4% and Cycloheximide cs 1.8.
For O=C(CCNC(=O)c1ccccc1Cl)Nc1nccs1 the results were Shiga toxin inh -13.7, Pf growth 96h 83.6%, Pf growth 48h 34.2%, SARS PLP yeast 3.8% and Cycloheximide cs 0.9.
`N#C/C(=C\c1cn[nH]c1-c1ccccc1)C(=O)NC1CCCCCC1` gave Shiga toxin inh -1.0, NS1 function inh 12.3%, Pf growth 96h inconclusive, Pf growth 48h inconclusive, SARS PLP yeast 2.7% and Cycloheximide cs 1.3.
Screening NNC(=S)NCc1ccccc1 returned Shiga toxin inh -7.8, NS1 function inh 7.3%, Pf growth 96h 9.28µM*, Pf growth 48h inconclusive, SARS PLP yeast 3.4% and Cycloheximide cs -2.4.
For CNC(=S)N/N=C/c1c(C)cccc1Cl the results were Shiga toxin inh -18.2, NS1 function inh -3.0%, Pf growth 96h 13.1µM*, Pf growth 48h 8.4%, SARS PLP yeast 1.7% and Cycloheximide cs -1.2.
Screening CC(C)(C)NC[C@H](O)COc1nsnc1N1CCOCC1 returned Shiga toxin inh -9.0, NS1 function inh 5.5%, Pf growth 96h 0.675µM*!, Pf growth 48h 2.39µM*!, SARS PLP yeast 0.1% and Cycloheximide cs -3.5.
For O=C(Cn1c(=O)n(Cc2ccco2)c(=O)c2ccccc21)Nc1cccc(Cl)c1 the results were Shiga toxin inh 30.5*, NS1 function inh -16.4%, Pf growth 96h inconclusive, Pf growth 48h inconclusive, SARS PLP yeast 8.9% and Cycloheximide cs 22.9*.
CCOc1cccc(=NC2CCCCC2)c2c(C)n(C)c(C)c12 was read as Shiga toxin inh 12.9, NS1 function inh 0.2%, Pf growth 96h inconclusive, Pf growth 48h 1.85µM*, SARS PLP yeast 0.3% and Cycloheximide cs 1.9.
Screening COC(=O)C1=CN(C(C)c2ccccc2)C=C(C(=O)OC)C1c1cc(OC)c(OC)c(OC)c1 (centres undefined) returned Shiga toxin inh -1.1, NS1 function inh 17.4%, Pf growth 96h 33.3%, Pf growth 48h 1.47µM*, SARS PLP yeast 0.3% and Cycloheximide cs 8.5.
